Experimental data taken from PubChem BioAssay (NCI).
About 83,000 compounds went through this panel and 20% of them were active in at least one assay; those are over-represented in the sample as a whole.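 Cell lines were cultured in 96-well plates, exposed to a single compound concentration, and assessed for percent growth 48 hours later.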 Values without a mark were called inactive. Active and inactive are the calls of the source. The calls were made as follows: active = growth percent below 10; inactive = the rest.

How the values were obtained:
Test in all cases: NCI-60 one-dose screen, 48 h (100 = growth as untreated, 0 = no growth, -100 = all killed)
Conditions in all cases: 10 µM unless noted
BT-549 breast = tested on: BT-549 breast
MDA-MB-435 melanoma = tested on: MDA-MB-435 melanoma
SW-620 colon = tested on: SW-620 colon
MCF7 breast = tested on: MCF7 breast
HCC-2998 colon = tested on: HCC-2998 colon
KM12 colon = tested on: KM12 colon
HCT-116 colon = tested on: HCT-116 colon

SMILES	growth (BT-549 breast)	growth (MDA-MB-435 melanoma)	growth (SW-620 colon) [%]	growth (MCF7 breast)	growth (HCC-2998 colon)	growth (KM12 colon)	growth (HCT-116 colon)
COc1ccc(-n2nc(C(=O)NCC(=O)O)nc2-c2ccccc2)cc1	94.2%	111%	112	98.2%	118%	108%	–
O=C1CCC23OC(c4ccccc4N12)C(O)C(O)C3O (stereo not drawn)	111%	110%	103	100%	94.5%	104%	–
COc1cc(N=Nc2cc(S(=O)(=O)O)cc3cc(S(=O)(=O)O)cc(O)c23)c(C)cc1N=Nc1c(S(=O)(=O)O)cc2cc(Nc3ccccc3)ccc2c1O	103%	109%	108	103%	105%	102%	–
CCCCc1n(Cc2ccc3ccccc3n2)cc[n+]1Cc1ccc2ccccc2c1	-16.9% (active)	1.33% (active)	11.2	–	-6.38% (active)	-42.4% (active)	–
OCCNc1nc(NCCO)nc(Nc2ccc(C3=NN(c4cc(Cl)cc(Cl)c4)C(c4ccc(Cl)cc4)C3)cc2)n1 (stereo not drawn)	52.1%	-15.8% (active)	23.4	3.94% (active)	27.1%	19.3%	–
O=CN1N=C(c2ccc(Cl)cc2)CC1c1cccc(Nc2ccnc3cc(C(F)(F)F)ccc23)c1 (stereo not drawn)	53.9%	54.3%	89.8	38%	76.7%	59.2%	–
O=C(CCc1nnc2sc(OCc3ccccc3)nn12)c1nc2ccc([N+](=O)[O-])cc2[nH]1	102%	106%	107	–	101%	95.7%	–
Nc1ccc(C(=O)Nc2cccc(C(=O)Nc3ccc4c(O)c(N=Nc5ccc(N=Nc6ccc(S(=O)(=O)O)cc6)cc5)c(S(=O)(=O)O)cc4c3)c2)cc1	111%	106%	105	94.8%	98%	104%	–
COc1ccc2nc3nc4ccc[nH]c4cc3c2c1	84.1%	101%	–	5.69% (active)	101%	52.1%	104%
O=c1c2ccccc2oc2ccc(OCCCCCN3CCCCCC3)cc12	78.5%	73.8%	–	68.2%	84.6%	68.6%	58.4%
NCCN1CCNCC1	130%	105%	–	96.6%	94.3%	109%	105%
COc1ccc(C(C)c2cc(OC)c(OC)c(OC)c2)cc1 (stereo not drawn)	24.6%	-42.6% (active)	–	13.8%	30.2%	–	4.67% (active)
CN(C)c1ccc(-c2ccc3[nH]c(=O)nc(-c4ccc(F)cc4)c3c2)cn1	40.6%	2.63% (active)	–	29.4%	84.3%	31.5%	22.2%
COc1cc(-c2nn(-c3ccc(Br)cc3)cc2CO)ccc1O	89.6%	108%	–	92.1%	104%	91.7%	92.6%
O=C(CCCCCCCCC(=O)Nc1cccc(C2=NCCN2)c1)Nc1cccc(C2=NCCN2)c1	92.2%	99.2%	–	49.9%	95.7%	95.5%	98.3%
CCCCC(=O)Nc1c(C(=O)Nc2ccccc2)sc2nc3c(cc12)C(OC(=O)CCCC)CCC3 (stereo not drawn)	85.4%	108%	–	82.9%	101%	99.9%	101%
O=c1[nH]c2ccccc2cc1-c1nc2ccc(Cl)cc2[nH]1	43%	32.5%	–	23.8%	79.7%	5.1% (active)	22.2%
COc1cc(C(=O)Nc2cc(O)c(C/C=C(\C)CCC=C(C)C)c(O)c2)cc2c1O[C@]1(C)CC[C@@H](O)C(C)(C)[C@H]1C2	18.4%	17.1%	–	10.2%	23.2%	13.3%	13.2%
COC(=O)c1nc(-c2ccccc2)oc1S(=O)(=O)n1nc(C)cc1N	69.8%	79.6%	–	60.2%	115%	96.3%	67.9%
CCOC(=O)C(=Cc1c(-c2ccccc2)[nH]c2ccccc12)C(=O)OCC	67.1%	14.5%	–	41.6%	80.7%	24.1%	41%
COc1ccc(-c2cc(-c3nnc(SCC(=O)Nc4ccc(/C(C)=N\O)cc4)o3)c3ccccc3n2)cc1	108%	110%	–	96.1%	101%	101%	107%
COc1cc(NCC(=O)Nc2cc(Nc3ccc(C)cc3)ncn2)c(Cl)c(OC)c1Cl	101%	102%	–	78.6%	92.6%	87.5%	88.4%
CC1(C)Cc2c(Br)c(Br)c(Br)c(OCC(O)CN3CCOCC3)c2O1 (stereo not drawn)	78%	87.5%	–	114%	95.9%	95%	77.9%

SMILES	growth (BT-549 breast)	growth (MDA-MB-435 melanoma)	growth (SW-620 colon) [%]	growth (MCF7 breast)	growth (HCC-2998 colon)	growth (KM12 colon)	growth (HCT-116 colon)
O=C1CS/C(=N/c2nnc(-c3ccc(O)cc3)s2)N1	100%	103%	–	89.3%	102%	100%	99.8%
CCc1c(C(=O)N[C@@H](C(=O)OCc2ccccc2)C(C)O)[nH]c2ccc(Cl)cc12 (stereo partly drawn)	90.8%	87.9%	–	65.6%	101%	77.3%	18.9%
CCCCc1ccc(N=Nc2ccc(OCC[N+](C)(C)C)cc2)cc1	56.4%	88.6%	–	85.1%	25.6%	29.9%	48.7%
C=C(C)[C@@H]1CCC=C2CC[C@]3(C)[C@H](CC[C@@H]4[C@@]5(C)CCCNC(C)(C)[C@@H]5CC[C@]43C)[C@H]21	89.2%	16.8%	–	0.921% (active)	5.32% (active)	19.9%	–
COc1ccc(C2=NN(c3ccc(S(N)(=O)=O)cc3)C(c3ccc(Cl)cc3)C2)c(O)c1 (stereo not drawn)	84.7%	47.2%	–	28.2%	60.6%	41.3%	24.4%
C=CCn1c(SCC(=O)Nc2ccc(C(=O)/C=C/c3cc(OC)c(OC)c(OC)c3)cc2)nnc1-c1ccccc1	95.5%	50%	–	13.6%	108%	54.4%	15.8%
CCOc1ccccc1C(=O)/C=C/c1cc2ccccc2[nH]c1=O	-19.2% (active)	5.11% (active)	–	3.4% (active)	-97.6% (active)	-45.3% (active)	-64.7% (active)
c1ccc(-c2n(Cc3ccc4ccccc4n3)cc[n+]2Cc2ccc3ccccc3c2)cc1	3.57% (active)	2.12% (active)	–	–	-13.2% (active)	-38.5% (active)	–
COc1ccc(-n2cc(-c3ccc(Cl)c(Cl)c3)[nH]c2=O)cc1OC	94.2%	99.7%	–	84.7%	96%	95.3%	90.4%
c1ccc(Sc2ncccn2)nc1	137%	104%	–	93.2%	101%	–	99.3%
C=C(C)[C@@H]1CC[C@]2(C(=O)N=C=S)CC[C@]3(C)[C@H](CC[C@@H]4[C@@]5(C)CCC(=O)C(C)(C)[C@@H]5CC[C@]43C)[C@@H]12	47.3%	47.1%	–	16.4%	43.3%	21.2%	13.8%
CCCCc1nc(Cl)c(C2CC(c3ccc(Cl)cc3)=NN2c2cc(Cl)cc(Cl)c2)[nH]1 (stereo not drawn)	72%	83.2%	–	85.1%	102%	89%	63.9%
CN(C)CSc1nc2ccccc2s1	81.1%	99.9%	–	87.3%	97.7%	98.3%	89.7%
C#C[C@@]1(O)[C@@H](CO)O[C@@H](n2cnc3c(-c4ccccc4)ncnc32)[C@@H]1O	102%	100%	–	82.1%	103%	106%	99.8%
O=C(Nc1ccc(S(=O)(=O)NC2CCCCCC2)cc1)C(c1ccccc1)S(=O)(=O)c1ccc(F)cc1 (stereo not drawn)	-3.97% (active)	-17% (active)	–	0.0605% (active)	15.4%	5.09% (active)	5.61% (active)
Cc1nccc2c3ccc(OCc4cn(-c5ccc(Br)cc5)nn4)cc3n(CC(C)C)c12	54.4%	61.3%	–	31.2%	70.3%	–	23%
N#Cc1c(-c2ccc(F)cc2)nc(N/N=C/c2cccc(O)c2)nc1N1CCOCC1	93.4%	93.4%	–	72.4%	95.1%	86%	71%
Cc1c(O)c(=O)ccn1-c1nc2ccccc2s1	93.4%	99.7%	–	98.6%	114%	98.5%	95.8%
COC(=O)c1cc2c3c(cc(O)c2[nH]1)N(C(=O)C1Cc2cc(OC)c(OC)c(OC)c2N1)CC3CCl (stereo not drawn)	-84.6% (active)	-14% (active)	–	-5.51% (active)	-73.2% (active)	-29.4% (active)	-63.3% (active)
Nc1c(C(=O)Nc2ccccn2)sc2nc3c(cc12)CCCC3	44%	-24.6% (active)	–	24.2%	57.1%	30.8%	13.6%
N#Cc1ccc(Oc2ccc3ccc(=O)oc3c2)cc1	110%	120%	–	97.3%	104%	96.2%	91.5%
COc1cc2c(Nc3ccc(NC(=O)Nc4ccc(Cl)c(C(F)(F)F)c4)c(Cl)c3)ncnc2cc1OCCCN1CCN(C)CC1	21.6%	-71.2% (active)	–	-77.4% (active)	20.2%	-55.1% (active)	-73.2% (active)
CCOC(=O)CC[C@H](NC(=O)c1ccc(NC)c2ccccc12)C(=O)OCC	100%	105%	–	94.7%	115%	103%	92%
